Test results taken from PubChem BioAssay (NCI).
Compounds without any hit were thinned out: in the full panel of roughly 83,000, 20% have a hit.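 Cell lines were cultured in 96-well plates, exposed to a single compound concentration, and assessed for percent growth 48 hours later.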 A number with no mark means an inactive call. Activity calls are given as the source filed them. The calls were made as follows: active = growth percent below 10; inactive = the rest.

Experiments:
Assay in all cases: NCI-60 one-dose screen, 48 h (100 = growth as untreated, 0 = no growth, -100 = all killed)
Conditions in all cases: 10 µM unless noted
[1] = test system: SR leukemia
[2] = test system: RPMI-8226 leukemia
[3] = test system: OVCAR-8 ovarian
[4] = test system: OVCAR-5 ovarian
[5] = test system: OVCAR-4 ovarian
[6] = test system: SK-OV-3 ovarian
[7] = test system: IGROV1 ovarian
[8] = test system: OVCAR-3 ovarian
[9] = test system: HS 578T breast
[10] = test system: NCI/ADR-RES ovarian
[11] = test system: T-47D breast
[12] = test system: MDA-MB-435 melanoma
[13] = test system: SW-620 colon
[14] = test system: MCF7 breast
[15] = test system: HCT-116 colon
[16] = test system: HCC-2998 colon
[17] = test system: KM12 colon
[18] = test system: BT-549 breast

| SMILES | growth [1] [%] | growth [2] | growth [3] [%] | growth [4] [%] | growth [5] [%] | growth [6] [%] | growth [7] [%] | growth [8] [%] | growth [9] [%] | growth [10] [%] | growth [11] [%] | growth [12] [%] | growth [13] [%] | growth [14] [%] | growth [15] [%] | growth [16] [%] | growth [17] [%] | growth [18] [%] |
| --- | --- | --- | --- | --- | --- | --- | --- | --- | --- | --- | --- | --- | --- | --- | --- | --- | --- | --- |
| c1ccc(-c2nnc(-c3ccccn3)s2)nc1 | 96.7 | 54.8% | 94 | 92.2 | 91.5 | 95.2 | 80.7 | 95.5 | 142 | 83 | 33.9 | 105 | 99.8 | 28.6 | 86.8 | 46.2 | 97.3 | – |
| COc1ccc(C2CC(c3ccc(OC)cc3OC)=NN2c2ccc(S(N)(=O)=O)cc2)cc1 (configuration not stated) | 70.2 | 2.07% (active) | 77 | 99.4 | 80.2 | 105 | 82.5 | 119 | 103 | 89.4 | 63.9 | 103 | 101 | – | 62.8 | 121 | 86.4 | 76.7 |
| O=S(=O)(CC(O)(c1ccccc1)c1ccccc1)CC(O)(c1ccccc1)c1ccccc1 | 118 | 94.7% | 75.8 | 94.9 | 80.9 | 77 | 66.5 | 77.1 | 65.3 | 86.1 | – | 89.9 | 89.6 | 80.9 | 77.7 | 93.1 | 87.6 | 102 |
| O=C(NNC(=O)N1c2ccccc2C=Cc2ccccc21)c1ccc2ccccc2c1 | 87.2 | 96.7% | 94.9 | 91.3 | 91.8 | 110 | 102 | 101 | 101 | 93 | 87.4 | 103 | 101 | – | 103 | 102 | 98.6 | – |
| COC(=O)c1cc(=O)nc(N/N=C/c2ccco2)s1 | 87 | 96% | 107 | 108 | 96.7 | 117 | 93.4 | – | 106 | 104 | 87.8 | 114 | 108 | 39.5 | 93.8 | 102 | 101 | 109 |
| CCOC(=O)C1=C(C)NC(C)=C(C(=O)OCC)C1(C)C | 90.6 | 94.8% | 102 | 99.7 | 101 | 110 | 131 | 112 | – | 122 | 95 | 116 | 117 | 98.9 | 100 | 108 | 118 | 93.6 |
| Nc1nc(=O)c2ccccc2s1 | 109 | 94.8% | 121 | 99.6 | 125 | 104 | 122 | 131 | 112 | 113 | – | 102 | 116 | 103 | 107 | 107 | 112 | 101 |
| CC(NNC(C)c1ccccc1)c1ccccc1 (configuration not stated) | 91.9 | 97.8% | 115 | 107 | 112 | 110 | 117 | 118 | 128 | 105 | – | 112 | 96.1 | 113 | 107 | 103 | 115 | 113 |
| NC1=NN(O)C2=CC([N+](=O)[O-])C=CC2=N1 (configuration not stated) | 94.8 | 99.2% | 99.4 | 118 | 108 | 100 | 120 | – | 98.8 | 93.4 | 101 | 109 | 110 | 96.1 | 107 | 97.2 | 103 | 104 |
